Source: PubChem BioAssay AID1159580 (chemical genetic matrix, 2015)
“And” between values parts separate entries of the source, which are not always exact repeats. Equal values may be shown once. Out of some 5,500 compounds screened, about 2,000 (36%) were called active. About 18% were inconclusive and are not listed. Rule as the data show it: active = normalized growth mostly below about 0.91 (no sharp cut-off); inconclusive = no clear call, values can overlap the other calls; inactive = mostly above about 0.92. The list shows a part of the results.

Assay: chemical genetic growth profiling, strain panel (AID 1159580);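 also: tested at 20 µM; growth read once vehicle control cultures reached saturation at 30 °C; 1 = growth at the plate median or of vehicle wells; lower values mean less growth of the strain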
Details: S. cerevisiae deletion strains, growth OD

Measured: normalized growth

CC(C)CCCC(C)[C@H]1CCC2C3C(=O)C=C4C[C@@H](O)CC[C@]4(C)C3CC[C@@]21C (some centres not stated)
active: locus YGL240W, strain doc1, active compounds read low 1.13 [resistant]
inactive: locus YAL013W, strain DEP1, active compounds read low 1.02 | locus YAL021C, strain ccr4, active compounds read low 0.974 | locus YAL026C, strain drs2, active compounds read low 1.02 | locus YAL030W, strain snc1, active compounds read low 0.996 | locus YBL061C, strain skt5, active compounds read low 1.01 | locus YBR009C, strain hhf1, active compounds read low 1.06 | locus YBR021W, strain FUR4, active compounds read low 1.05 | locus YBR023C, strain chs3, active compounds read low 1.01 | locus YBR171W, strain sec66, active compounds read low 1 | locus YBR229C, strain ROT2, active compounds read low 1.06 | locus YBR231C, strain swc5, active compounds read low 1.05 | locus YBR279W, strain paf1, active compounds read low 1.01 | locus YCL011C, strain gbp2, active compounds read low 0.994 | locus YCL016C, strain dcc1, active compounds read low 1 | locus YCL029C, strain bik1, active compounds read low 1.03 | locus YCL061C, strain MRC1, active compounds read low 1.01 | locus YCL069W, strain vba3, active compounds read low 0.996 | locus YCR088W, strain abp1, active compounds read low 0.991 | locus YDL005C, strain med2, active compounds read low 0.994 | locus YDL035C, strain GPR1, active compounds read low 1.04 | locus YDL040C, strain nat1, active compounds read low 0.982 | locus YDL074C, strain BRE1, active compounds read low 1.04 | locus YDL101C, strain DUN1, active compounds read low 1.04 | locus YDL185W, strain tfp1, active compounds read low 1.04 | locus YDL192W, strain arf1, active compounds read low 1.06 | locus YDR001C, strain nth1, active compounds read low 1.01 | locus YDR069C, strain doa4, active compounds read low 1 | locus YDR101C, strain arx1, active compounds read low 1.04 | locus YDR137W, strain rgp1, active compounds read low 0.946 | locus YDR150W, strain NUM1, active compounds read low 1.01 | locus YDR159W, strain sac3, active compounds read low 1.06 | locus YDR162C, strain NBP2, active compounds read low 1.07 | locus YDR195W, strain ref2 0.997 | locus YDR297W, strain sur2, active compounds read low 0.996 | locus YDR318W, strain mcm21, active compounds read low 1.03 | locus YDR334W, strain swr1, active compounds read low 0.975 | locus YDR335W, strain msn5, active compounds read low 1.01 | locus YDR388W, active compounds read low 1.02 | locus YDR392W, strain spt3, active compounds read low 0.968 | locus YDR502C, strain sam2, active compounds read low 1.02 | locus YEL003W, strain gim4, active compounds read low 0.996 | locus YEL037C, strain rad23, active compounds read low 1.01 | locus YEL061C, strain CIN8 (second series), active compounds read low 1 | locus YEL061C, strain CIN8, active compounds read low 1.01 | locus YER015W, strain faa2, active compounds read low 1.01 | locus YER016W, strain bim1, active compounds read low 0.994 | locus YER110C, active compounds read low 1.04 | locus YER111C, strain swi4, active compounds read low 1 | locus YER155C, strain BEM2 (second series), active compounds read low 1.03 | locus YER155C, strain BEM2, active compounds read low 1.01 | locus YER167W, strain BCK2, active compounds read low 1.03 | locus YFR010W, strain ubp6, active compounds read low 1.02 | locus YGL078C, strain dbp3, active compounds read low 1.04 | locus YGL086W, strain mad1, active compounds read low 1.01 | locus YGL167C, strain pmr1, active compounds read low 1.01 | locus YGL173C, strain kem1, active compounds read low 1 | locus YGL227W, strain vid30, active compounds read low 1.01 | locus YGL248W, strain PDE1, active compounds read low 1.04 | locus YGL253W, strain hxk2, active compounds read low 0.93 | locus YGR135W, strain pre9, active compounds read low 1.04 | locus YGR229C, strain SMI1, active compounds read low 1.08 | locus YGR252W, strain gcn5, active compounds read low 1.05 | locus YHR013C, strain ard1, active compounds read low 1.02 | locus YHR027C, strain rpn1, active compounds read low 0.992 | locus YHR030C, strain SLT2, active compounds read low 1.01 and 0.966 | locus YHR079C, strain IRE1 (second series), active compounds read low 1.02 | locus YHR079C, strain IRE1, active compounds read low 1.01 | locus YHR094C, strain hxt1, active compounds read low 1.04 | locus YHR129C, strain ARP1, active compounds read low 1.03 | locus YHR142W, strain chs7, active compounds read low 0.918 | locus YHR200W, strain rpn10, active compounds read low 1 | locus YIL066C, strain RNR3, active compounds read low 1.04 | locus YIL073C, strain SPO22, active compounds read low 1.28 | locus YIL125W, strain kgd1, active compounds read low 1.02 | locus YIR030C, strain dcg1, active compounds read low 1.04 | locus YJL092W, strain hpr5, active compounds read low 0.996 | locus YJL095W, strain BCK1 (second series), active compounds read low 0.998 | locus YJL095W, strain BCK1, active compounds read low 1.05 and 0.966 | locus YJL115W, strain asf1, active compounds read low 1.01 | locus YJL129C, strain trk1, active compounds read low 0.958 | locus YJL134W, strain LCB3, active compounds read low 1.01 | locus YJL154C, strain vps35, active compounds read low 1.01 | locus YJL164C, strain tpk1, active compounds read low 0.966 | locus YJL166W, strain qcr8, active compounds read low 1 | locus YJL168C, strain set2, active compounds read low 1.03 | locus YJL187C, strain SWE1 (second series), active compounds read low 1.04
